According to PubChem BioAssay (NCI):
The panel holds about 83,000 compounds, 20% with a hit somewhere; the sample as a whole holds those more often.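 Growth was measured after 48 h exposure to one concentration of compound in 96-well plates. Values under 10 count as active.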 A number with no mark means an inactive call. Active and inactive are the calls of the source.

Each compound was assayed on MDA-MB-231 breast (assay: NCI-60 one-dose screen, 48 h (100 = growth as untreated, 0 = no growth, -100 = all killed)). Conditions: 10 µM unless noted.

| SMILES | growth |
| --- | --- |
| O=C(CC1(O)C(=O)N(Cc2ccccc2)c2ccc(Cl)cc21)c1ccc(C(=O)NCC2CCC3(CC2)OOC2(CCCCC2)OO3)cc1 (stereo not drawn) | -74.9% (active) |
| COC(=O)[C@@H](C)C[C@H](Cc1ccccc1)NC(=O)c1csc([C@@H](C[C@H](C(C)C)N(C)C(=O)[C@@H](NC(=O)C23CC(NC(C)=O)(C2)C3)C2CC2)OC(C)=O)n1 | 57.9% |
| COC(=O)[C@]12CCC(C)(C)C[C@H]1[C@H]1C(=O)C[C@@H]3[C@@]4(C)C[C@@]5(CC(C)(C)[C@@H]4CC[C@@]3(C)[C@]1(C)CC2)OO[C@@](C)(C(F)(F)F)O5 | 94.8% |
| CNC(=O)Oc1ccc(N(C)C)cc1C(C)C | 103% |
| COc1ccc(/C=C\c2cc(OC)c(OC)c(OC)c2)cc1OCC(=O)Nc1nc2ccc(C(F)(F)F)cc2s1 | 12.8% |
| O=C(CC1(O)C(=O)N(Cc2ccccc2)c2ccc(F)cc21)c1ccc(C(=O)NCC2CCC3(CC2)OOC2(CCCCC2)OO3)cc1 (stereo not drawn) | -74% (active) |
| c1cnc2[nH]cc(-c3csc(-c4cn(CCCCN5CCCCC5)c5ccccc45)n3)c2c1 | 83.3% |
| COc1ccc(NC([Se])=NC23CC4CC(CC(C4)C2)C3)cc1 | -44.4% (active) |
| Clc1cccc(Cl)c1Cl | 117% |
| C[C@]12CCc3sc(-c4ccccc4O)nc3C1=CC[C@@H]1[C@@H]2CC[C@]2(C)C(=O)CC[C@@H]12 | 103% |
| O=C(CC1(O)C(=O)Nc2ccccc21)c1ccc(C(=O)NCC2CCC3(CC2)OOC2(CCCCC2)OO3)cc1 (stereo not drawn) | 67% |
| CCCOC(=O)N[C@H]1CCc2c(Br)c(OC)c(OC)c(OC)c2-c2ccc(SC)c(=O)cc21 | -13.4% (active) |
| Cc1cc(C)c(CBr)c(C)c1 | 106% |
